Most compounds without a hit are left out; they make up all but 5.2% or so of the library.
FBPA coupling cs – qHTS Assay for Inhibitors of Fructose-1,6-bisphosphate Aldolase from Giardia Lamblia: Coupling assay counterscreen; coupling enzyme system counterscreen, AmpLite Red fluorescence; activity change, negative = inhibition, % at 58.2 µM, hits read low; 0.67% of 290,000 active; in the data active = activity change below about -30%
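Coupling enzymes only (glyceraldehyde-3-phosphate) + compound, at 57.5 uM final, 10 min RT; add substrate/coupling/AmpLite Red mix, 20 min RT; fluorescence ex 525/em 598 nm. Actives flag coupling-system interference.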
Tau fibril ThT – qHTS for Inhibitors of Tau Fibril Formation, Thioflavin T Binding; 2.1% of 270,000 active; Microtubule-associated protein tau (Homo sapiens), P10636; recombinant tau K18 P301L, heparin-induced fibrillization, ThT fluorescence; Potency, µM (titrated, usually from 57.4 µM), without a hit: at the highest dose activity, negative = inhibition, most hits filed as inhibitors; also: potency is read from the fitted curve at half-maximal effect; nearly all actives have a fitted effect of over 55% in size
Target sequence (P10636 561-689 P618L limits assumed): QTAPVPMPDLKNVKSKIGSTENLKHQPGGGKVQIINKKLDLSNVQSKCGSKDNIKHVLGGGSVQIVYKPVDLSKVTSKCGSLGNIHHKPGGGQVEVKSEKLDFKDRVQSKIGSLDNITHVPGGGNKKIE
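ThT emission at 510 nm, taken 1 hr after adding 30 uM dye, quantifies aggregates formed when 20 uM heparin acts on human tau K18 P301L for 6 hr at 37 C.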
Tau fluor cs – Counterscreen qHTS for Inhibitors of Tau Fibril Formation, Fluorescence Polarization; tau K18 P301L (four-repeat tau fragment) Alexa594 fluorescence, heparin fibrillization; Potency, µM (series often up to 57.7 µM), for the others: top-dose activity change, negative = decrease; 0.93% of 280,000 active; also: potency is read from the fitted curve at half-maximal effect; nearly all actives have a fitted effect of over 55% in size
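Human K18 P301L tau (15 uM unlabeled plus 0.24 uM Alexa 594-labeled, final) in 100 mM sodium acetate pH 7 was mixed with compound and 20 uM heparin and incubated 6 hr at 37 C.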
Sfp PPTase inh – qHTS Assay for Inhibitors of Bacillus subtilis Sfp phosphopantetheinyl transferase (PPTase); Potency, µM, for inactives: largest response in the series, negative = inhibition, usual class: inhibitors; Biochemical Sfp PPTase activity, qHTS; 3.5% of 310,000 active; 4'-phosphopantetheinyl transferase ffp (Bacillus subtilis), Q9F4F7;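 also: the enzyme is Sfp with the accession as filed and its product quenches rhodamine fluorescence; potency is read from the fitted curve at half-maximal effect; 0% = enzyme reaction without inhibitor and -100% = no enzyme wells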
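Fluorescence-quenching assay: 15 nM Sfp-PPTase preincubated 15 min at room temperature with compound, then 5 uM rhodamine-CoA and 12.5 uM BHQ-2-labelled YbbR peptide added. Fluorescence (ex 525/em 598 nm) read at start and after 30 min; difference gives rate.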
Tau fibril FP – qHTS for Inhibitors of Tau Fibril Formation, Fluorescence Polarization; Microtubule-associated protein tau (Homo sapiens), P10636; K18 P301L tau heparin fibrillization, Alexa594 FP, 6 h; Potency, µM (highest dose often 57.7 µM), for the others: at the top dose activity, negative = inhibition, usual class: inhibitors; 0.39% of 280,000 active; AID 1468, 2008; also: potency is read from the fitted curve at half-maximal effect; nearly all actives have a fitted effect of over 55% in size
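Human K18 P301L fragment (15 uM unlabeled plus 0.24 uM Alexa 594-labeled) in 100 mM sodium acetate pH 7 with compound, aggregation induced by 20 uM heparin for 6 hr at 37 C. ThT (30 uM) added for 1 hr, then Alexa 594 FP read.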
* = called active by the depositor; ! = repeats disagree. Unless noted, calls follow the shape of the dose curve; as a rule, active = well fitted curve in the direction sought with a large enough effect; inconclusive = small, poorly fitted or top-dose-only effect, or another doubt; inactive = no such curve, though single readings can be large; an effect the other way counts as inactive or inconclusive. Unless noted, % is scaled to controls: 0 for no effect and ±100 for the full control effect.

What do the screens show for `N#CC1=C(N)Oc2n[nH]c(-c3cccs3)c2C1c1ccsc1` (centres undefined)?
FBPA coupling cs: -13.9; Tau fibril ThT: 12.6µM*; Tau fluor cs: -26.4%; Sfp PPTase inh: -3.3%; Tau fibril FP: inconclusive

How did C[C@@H]1O[C@@H](O[C@H]2C[C@@H](O)[C@@]3(CO)[C@H]4[C@H](O)C[C@]5(C)[C@@H](C6=CC(=O)OC6)CC[C@]5(O)[C@H]4CC[C@@]3(O)C2)[C@@H](O)[C@H](O)[C@H]1O do in these assays?
Sfp PPTase inh: 8.2%

How did O=C1NC(=O)N(c2ccc3c(c2)OCO3)C(=O)/C1=C/c1ccc(N2CCCC2)o1 do in these assays?
FBPA coupling cs: 0.1; Tau fibril ThT: inconclusive; Tau fluor cs: -8.9%; Sfp PPTase inh: -8.9%; Tau fibril FP: 5.4%

Results for C[C@H](N)Cc1c[nH]c2ccc(OCc3cccs3)cc12 ?
FBPA coupling cs: 2.5; Tau fibril ThT: -17.5%; Tau fluor cs: -27.2%; Sfp PPTase inh: -17.3%; Tau fibril FP: 15.2%

Results for COc1ccc(OC)c(-n2c(O)c(C=Nc3c(C)n(C)n(-c4ccccc4)c3=O)c(=O)[nH]c2=S)c1 ?
FBPA coupling cs: 0.6; Tau fibril ThT: -9.8%; Tau fluor cs: -7.2%; Sfp PPTase inh: 44.7µM*; Tau fibril FP: -11.8%

Results for CCC1/C=C/C=CCC(C)C(O)[C@@](C)(O)C(=O)C(C)C(O)C(C)C(=O)C(C)C(O)C(C)C=CC(=O)O[C@H]2C(C)C(CC1)O[C@]1(CCC(C)C(CC(C)O)O1)C2C (some centres undefined) ?
FBPA coupling cs: -8.4; Tau fibril ThT: inconclusive; Tau fluor cs: -24.8%; Sfp PPTase inh: -3.9%; Tau fibril FP: -3.8%

Results for CCCCCOc1c(OC)ccc2cc(C(=O)NCc3ccc4c(c3)OCO4)c(=O)[nH]c12 ?
FBPA coupling cs: -3.0; Tau fibril ThT: -24.3%; Tau fluor cs: -16.5%; Sfp PPTase inh: -6.8%; Tau fibril FP: 14.0%

How did O=C1NC(=O)N(Cc2ccco2)C(=O)/C1=C/C=C/c1ccco1 do in these assays?
FBPA coupling cs: -0.9; Tau fibril ThT: 8.91µM*; Tau fluor cs: -21.7%; Sfp PPTase inh: -5.8%; Tau fibril FP: inconclusive

What do the screens show for `CN(C)c1ccc(C(=O)c2ccc(N(C)C)cc2)cc1`?
FBPA coupling cs: -0.4; Tau fibril ThT: inconclusive; Tau fluor cs: -18.8%; Sfp PPTase inh: 1.8%; Tau fibril FP: 6.4%

How did CCCCCCCSc1cc(OC)c(CCN(C)C)cc1OC do in these assays?
FBPA coupling cs: 2.2; Tau fibril ThT: inconclusive; Tau fluor cs: -14.4%; Sfp PPTase inh: 14.1µM*; Tau fibril FP: 4.9%

How did CC1(C)[C@H](C(=O)O[C@H](C#N)c2cccc(Oc3ccccc3)c2)[C@@H]1C=C(Br)Br do in these assays?
FBPA coupling cs: 0.3; Sfp PPTase inh: -22.9%

How did CC(C)=CCCN1CCC(NC(=O)C(O)(c2ccccc2)C2CCCC2)CC1 (centres undefined) do in these assays?
FBPA coupling cs: -0.4; Sfp PPTase inh: 5.1%

What do the screens show for `CCN1C[C@]2(COC)CC[C@H](O)[C@@]34[C@@H]5C[C@H]6[C@@H](OC)[C@H]5[C@](O)(C[C@@H]6OC)[C@@](O)([C@@H](OC)[C@H]23)[C@@H]14`?
FBPA coupling cs: 1.3; Sfp PPTase inh: 19.8%

How did O=[N+]([O-])c1cccc(CN2CCN(Cc3ccc(Cl)cc3)CC2)c1 do in these assays?
FBPA coupling cs: -6.5; Tau fibril ThT: -6.8%; Tau fluor cs: -14.3%; Sfp PPTase inh: inconclusive; Tau fibril FP: inconclusive

How did O=C1NC(=O)N(c2cccc(F)c2)C(=O)/C1=C/c1ccc(N2CCOCC2)cc1 do in these assays?
FBPA coupling cs: 4.9; Tau fibril ThT: inconclusive; Tau fluor cs: -21.6%; Sfp PPTase inh: 31.6µM*; Tau fibril FP: -8.3%

Results for CC[C@@H]1CN2CCc3cc(OC)c(OC)cc3[C@@H]2C[C@@H]1C[C@H]1NCCc2cc(OC)c(OC)cc21 ?
FBPA coupling cs: -1.1; Tau fibril ThT: -0.1%; Tau fluor cs: -0.9%; Sfp PPTase inh: 6.1%; Tau fibril FP: -2.2%

Results for O=C1C(=O)c2ccccc2-c2ccccc21 ?
FBPA coupling cs: -81.6*; Tau fibril ThT: 3.16µM*; Tau fluor cs: -22.4%; Sfp PPTase inh: -15.7%; Tau fibril FP: inconclusive

How did c1cnc(N2CC3(CCNCC3)C2)nc1 do in these assays?
FBPA coupling cs: 3.3; Sfp PPTase inh: -3.1%

How did CN1C(=O)C(=Cc2ccccc2Oc2ccc(Cl)cc2)C(=O)N(C)C1=O do in these assays?
FBPA coupling cs: 1.0; Tau fibril ThT: inconclusive; Tau fluor cs: -13.0%; Sfp PPTase inh: inconclusive; Tau fibril FP: 0.2%

How did COc1ccc(C(=O)NCCn2cc(SCc3ccc(C(F)(F)F)cc3)c3ccccc32)cc1OC do in these assays?
Tau fibril ThT: inconclusive; Tau fluor cs: inconclusive; Tau fibril FP: -12.6%

How did CC(C)N1CCN(Cc2cccc([N+](=O)[O-])c2)CC1 do in these assays?
FBPA coupling cs: -2.5; Tau fibril ThT: -5.8%; Tau fluor cs: -6.9%; Sfp PPTase inh: 79.4µM*; Tau fibril FP: -2.5%

Results for CC(C)CNC(=O)c1c(N)n(Cc2ccc3c(c2)OCO3)c2nc3ccccc3nc12 ?
FBPA coupling cs: -50.6*; Tau fibril ThT: inconclusive; Tau fluor cs: inconclusive; Sfp PPTase inh: -19.7%; Tau fibril FP: inconclusive

Results for O=C(Nc1ccccc1)c1ccccc1I ?
FBPA coupling cs: -3.4; Sfp PPTase inh: -13.9%

What do the screens show for `Cc1ccccc1CN1CCN(c2ccc(Cl)cc2)CC1`?
FBPA coupling cs: -0.3; Tau fibril ThT: -8.1%; Tau fluor cs: -2.5%; Sfp PPTase inh: 50.1µM*; Tau fibril FP: 13.2%

How did CCOC(=O)C1CCN(/C=C2/C(=O)NC(=O)N(Cc3ccco3)C2=O)CC1 do in these assays?
FBPA coupling cs: -0.8; Tau fibril ThT: inconclusive; Tau fluor cs: -11.5%; Sfp PPTase inh: inconclusive; Tau fibril FP: inconclusive

What do the screens show for `COc1ccc(CCn2c(NN=C3CCCCC3)nc3c2c(=O)[nH]c(=O)n3C)cc1`?
FBPA coupling cs: -25.8; Tau fibril ThT: 28.2µM*; Tau fluor cs: inconclusive; Sfp PPTase inh: inconclusive; Tau fibril FP: inconclusive

Results for C=CCN1C(=O)/C(=C/c2cc(C)n(-c3cccnc3)c2C)C(=O)NC1=S ?
FBPA coupling cs: -18.5; Tau fibril ThT: 22.4µM*; Tau fluor cs: -19.1%; Sfp PPTase inh: -90.6%; Tau fibril FP: inconclusive

How did C=CCNC(=S)Nc1ccc(OC(=O)Nc2ccc(Cl)c(Cl)c2)cc1 do in these assays?
FBPA coupling cs: 0.6; Tau fibril ThT: inconclusive; Tau fluor cs: inconclusive; Sfp PPTase inh: -9.9%; Tau fibril FP: 15.8µM*

Results for CCOC(OCC)P(=O)(O)CCCN ?
FBPA coupling cs: -1.6; Tau fibril ThT: -3.9%; Tau fluor cs: -10.6%; Sfp PPTase inh: 20.2%; Tau fibril FP: -8.2%

How did O=C1NC(=S)NC(=O)C1=Cc1ccc(OCC(=O)N2CCCC2)cc1 do in these assays?
Sfp PPTase inh: 20µM*
